USP1 inh – blocks the human USP1/UAF1 deubiquitinase complex; recombinant USP1/UAF1, Ub-Rhodamine cleavage fluorescence; O94782; Potency, µM (series often up to 57.1 µM), for the others: at the top dose activity change, negative = inhibition, hits mostly inhibitors; 390,000 tested, 0.23% active; also: potency is read from the fitted curve at half-maximal effect; nearly all actives have a fitted effect of over 60% in size
Target sequence (O94782 whole entry, looked up): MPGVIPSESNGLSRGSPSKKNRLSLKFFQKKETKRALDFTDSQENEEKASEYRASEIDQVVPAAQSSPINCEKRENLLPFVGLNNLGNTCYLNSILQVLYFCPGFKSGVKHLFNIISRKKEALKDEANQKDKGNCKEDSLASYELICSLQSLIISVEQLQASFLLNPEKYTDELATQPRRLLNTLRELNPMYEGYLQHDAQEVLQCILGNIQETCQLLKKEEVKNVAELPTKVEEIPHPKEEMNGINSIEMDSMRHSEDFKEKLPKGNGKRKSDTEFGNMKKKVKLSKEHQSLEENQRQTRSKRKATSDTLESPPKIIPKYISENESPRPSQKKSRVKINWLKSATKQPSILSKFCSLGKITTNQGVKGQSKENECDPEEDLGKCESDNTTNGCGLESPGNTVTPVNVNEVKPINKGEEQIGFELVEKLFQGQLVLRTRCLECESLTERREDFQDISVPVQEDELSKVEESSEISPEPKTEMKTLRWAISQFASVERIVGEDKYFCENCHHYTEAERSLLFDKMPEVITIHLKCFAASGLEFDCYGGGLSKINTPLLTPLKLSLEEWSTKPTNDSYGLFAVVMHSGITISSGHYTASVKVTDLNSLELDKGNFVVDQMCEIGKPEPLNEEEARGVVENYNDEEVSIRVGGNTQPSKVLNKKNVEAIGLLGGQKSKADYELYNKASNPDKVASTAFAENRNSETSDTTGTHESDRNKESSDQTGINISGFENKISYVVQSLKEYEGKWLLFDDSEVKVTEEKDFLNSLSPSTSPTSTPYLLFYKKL
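1 nM enzyme complex + cpd, 15 min RT; start with Ub-Rho 150nM final; kinetic fluorescence ex 480/em 540, 6 reads q60 s. Buffer 50mM HEPES pH 7.8, 0.5mM EDTA, 0.1 mg/ml BSA, 1mM TCEP, 0.01% Tween-20.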
FBPA coupling cs – inhibits coupling enzyme system, counter-screen for aldolase hits | coupling enzyme system counterscreen, AmpLite Red fluorescence | 290,000 tested, 0.67% active | AID 2472 | activity change, negative = inhibition, % at 58.2 µM, hits read low; in the data active = activity change below about -30%
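Compounds tested against the coupling enzymes alone at 57.5 uM final; readout was AmpLite Red fluorescence (525/598 nm) after 20 min at RT.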
Tau fibril FP – inhibitors of human tau fibril formation | 280,000 tested, 0.39% active | Potency, µM (series often up to 57.7 µM), inactives show top-dose activity, negative = inhibition, most hits filed as inhibitors | K18 P301L tau heparin fibrillization, Alexa594 FP, 6 h; also: potency is read from the fitted curve at half-maximal effect; nearly all actives have a fitted effect of over 55% in size
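Quantitative HTS format: compounds meet 15 uM recombinant K18 P301L tau and Alexa 594-tau tracer in 100 mM sodium acetate pH 7; 20 uM heparin triggers fibrillization at 37 C over 6 hr; FP gives the signal.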
Tau fibril ThT – blocks human tau fibril formation measured by thioflavin T | P10636 | recombinant tau K18 P301L, heparin-induced fibrillization, ThT fluorescence | Potency, µM (top dose mostly 57.4 µM), for inactives: top-dose activity, negative = inhibition, most hits filed as inhibitors | 270,000 tested, 2.1% active; also: potency is read from the fitted curve at half-maximal effect; nearly all actives have a fitted effect of over 55% in size
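ThT emission at 510 nm, taken 1 hr after adding 30 uM dye, quantifies aggregates formed when 20 uM heparin acts on human tau K18 P301L for 6 hr at 37 C.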
Tau fluor counter – counter-screen for tau fibril formation inhibitors; tau K18 P301L Alexa594 fluorescence, heparin fibrillization; Potency, µM (doses to about 57.7 µM), inactives show at the highest dose activity change, negative = decrease; 280,000 tested, 0.93% active; also: potency is read from the fitted curve at half-maximal effect; nearly all actives have a fitted effect of over 55% in size
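Human tau K18 P301L (15 uM unlabeled, 0.24 uM Alexa 594-labeled) in 100 mM sodium acetate pH 7 with 20 uM heparin, 6 hr at 37 C. ThT 30 uM added, 1 hr ambient; Alexa 594 FP and total fluorescence read at 555/632 nm.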
An asterisk follows results filed as active; ? = inconclusive; nt = not tested or not shown; [ ] = dose if it differs, or a comment. A selection: hits, their analogues and other compounds. The true share with any hit is near 2.3%. Unless noted, calls follow the shape of the dose curve; as a rule, active = well fitted curve in the direction sought with a large enough effect; inconclusive = small, poorly fitted or top-dose-only effect, or another doubt; inactive = no such curve, though single readings can be large; an effect the other way counts as inactive or inconclusive. % is scaled to controls: 0 for no effect and ±100 for the full control effect.

SMILES	USP1 inh	FBPA coupling cs	Tau fibril FP	Tau fibril ThT	Tau fluor counter
COc1cccc2[nH]c(C(=O)NN)c(N)c12	?	-4	?	28µM*	?
CC[N+]1(C)C2CCC1CC(OC(=O)[C@H]1CCC(C(=O)OC3CC4CCC(C3)[N+]4(C)CC)(c3ccccc3)c3ccccc31)C2 (some centres not stated)	nt	nt	0%	10%	-3%
O=C(CNc1ccc2ccccc2c1)N/N=C/c1ccc(OC(=O)/C=C/c2ccco2)cc1	-2%	0	-13%	5µM*	7.1µM*[quencher]
CCOC(=O)c1c(C)oc2c1c(C(c1cccnc1)N1CCOCC1)c(O)c1ccccc12 (configuration not stated)	-28%	-44*	-5%	18µM*	?
O=C1C(c2ccncc2)N(CCC2=CCCCC2)C(=O)CN1C1CCCCC1 (configuration not stated)	2%	1	?	7.9µM*	?
Nc1c(C(=O)Nc2nc3ccccc3s2)sc2nc(-c3cccs3)ccc12	-23%	9	4%	?	13µM*[quencher]
O=[N+]([O-])c1ccc(N=Nc2c(O)[nH]c3ccc(F)cc23)cc1	-26%	2	nt	nt	nt
COc1cccc(-n2c(=O)c3sccc3n(Cc3cc(=O)n4cc(Cl)ccc4n3)c2=O)c1	-14%	nt	2%	-12%	2%
CC(=O)Nc1ccc(-c2ccc(NC(C)=O)cc2)cc1	-4%	-2	12%	-6%	2%
COc1ccc(N2CCN(S(=O)(=O)CCNC(=O)c3ccc(OC(C)C)cc3)CC2)cc1	-18%	nt	3%	-11%	-9%
Cc1nc(N)sc1-c1csc(Nc2ccccc2)n1	-7%	-13	?	11µM*	25µM*[quencher]
O=[N+]([O-])c1cc(S(=O)(=O)C(F)(F)F)ccc1Sc1nc2ccccc2[nH]1	-16%	0	-14%	25µM*	13µM*[quencher]
CCCCc1ccc(NC(=O)C2(C)Cc3ccccc3C(=O)O2)cc1 (configuration not stated)	?	nt	-5%	-12%	-17%
Cn1cc(C=C2C(=O)Nc3cccnc32)c2ccccc21	nt	-10	7%	10µM*	?
CC1CCC2C(=O)OC(CO)CN2C1c1ccc(Br)cc1 (configuration not stated)	nt	-3	-2%[11.6 µM]	-6%[11.5 µM]	-7%[11.6 µM]
Cc1cc(/C=N/n2cnnc2)c(C)n1-c1ccc(Cl)cc1	-3%	-1	?	-3%	2%
O=C1c2cccc3cccc(c23)C(=O)N1CC1CCN(CC(O)COc2ccc3ccccc3c2)CC1 (configuration not stated)	-18%	nt	-5%	13µM*	16µM*[quencher]
Oc1ccc2ccccc2c1C=Nc1ccccc1-c1nc2ccccc2[nH]1	?	-32*	-4%	28µM*	?
C=CC1=C(C)C2=NC1=CC1=NC(=CC3=NC(=CC4=NC(=C2)C(C)=C4CCC(=O)O)C(CCC(=O)O)=C3C)C(C=C)=C1C.[Zn]	nt	-14	20µM*	6.3µM*	14µM*[quencher]
Cn1c(NCc2c(O)ccc3ccccc23)nc2ccccc21	-10%	-4	9%	?	18µM*[quencher]
CCn1c(O)c(N=Nc2ccc3ccccc3n2)c2ccccc21	?	-4	2%	4µM*	-18%
COCCCNC(=O)c1cccn2c(=O)c3cc4ccccc4cc3nc12	-12%	-25	-6%	14µM*	-11%
Cc1cc(C)n(C(C)CC(=O)Nc2ccc(Cl)cc2C)n1 (configuration not stated)	-7%	nt	2%	4%	-1%
COc1ccc(NC(=O)[C@@H](c2ccccc2)N2Cc3ccccc3C2=O)cc1OC	-23%	nt	2%	-7%	-21%
Cc1cc(CCC(=O)O)c(C)cc1CCC(=O)O	-9%	2	3%	-2%	8%
SMILES	USP1 inh	FBPA coupling cs	Tau fibril FP	Tau fibril ThT	Tau fluor counter
COc1ccc(NC(=O)Nc2cccc(OCc3cc(=O)n4cccc(C)c4n3)c2)c(OC)c1	?	nt	?	?	7.1µM*[quencher]
CC1=C(/C=C/C(C)=C/C=C/C(C)=C/C(=O)Nc2ccc(O)cc2)C(C)(C)CCC1	?	-15	14%	16µM*	11µM*[quencher]
COc1cccc(OCCn2cc(/C=N/NC(=O)c3ccncc3)c3ccccc32)c1	-10%	0	10%	?	14µM*[quencher]
Nn1cnnc1N/N=C/c1ccc(Cl)c([N+](=O)[O-])c1	?	-26	?	25µM*	-26%
COc1cccc(Cn2c(=O)n(Cc3ccco3)c(=O)c3oc4ccccc4c32)c1	-8%	nt	-7%	3%	-11%
CCCCNc1cc(NC(C)=O)cc2cc(OC)c(OC)cc12	?	-44*	-11%	-20%	-13%
COc1cc2cc3c(N)c(C(=O)Nc4sc(C)c(C)c4C#N)sc3nc2cc1OC	-14%	-10	8%	5µM*	-27%
N#CC1=C(N)C2=CCCC[C@H]2[C@H](c2cccc(F)c2)C1(C#N)C#N	-22%	-1	?	?	-30%
CCOC(=O)c1sc(=S)n(Cc2ccccc2)c1N	-18%	1	12%	-15%	16µM*[quencher]
N#C/C(=N\Nc1cccc(Cl)c1)C(=O)c1ccccc1	-11%	-3	11%	10µM*	?
O=C(Nc1nc2ccc(F)cc2s1)C1CCN(S(=O)(=O)c2cc([N+](=O)[O-])ccc2Cl)CC1	-12%	-11	?	?	7.1µM*[quencher]
COc1cccc(NC(=O)Cn2c(=O)n(Cc3ccccc3)c(=O)c3ccccc32)c1	-12%	nt	?	5%	-12%
CCc1nnc(NC(=O)CSc2nc3c(cc2C#N)CCCC3)s1	-21%	2	1%	3.2µM*	-19%
Cc1ccc(C2C(=O)N(C3CCCCCC3)CC(=O)N2C(C)C)cc1 (configuration not stated)	-20%	nt	-2%	-5%	-11%
CCc1cccc(NC(=O)COC(=O)c2cn(CC)c3nc(C)ccc3c2=O)c1	-25%	nt	-7%	-13%	-14%
O=C1C(Cl)=C(N2CCOCC2)C(=O)N1c1cccc(Cl)c1	-11%	5	28µM*	13µM*	?
COc1cccc(/C=N/NC(=O)C(=O)N/N=C/c2cccc(OC)c2O)c1O	-21%	0	-7%	?	2%
Cc1ccc(C)c(CN2C(=O)COc3ccc(C(=O)c4ccccc4C(=O)O)cc32)c1	-13%	-35*	1%	5%	-4%
O=C(Nc1ccccc1O)c1ccc2c(c1)C(=O)N(N1C(=O)c3ccccc3C1=O)C2=O	-6%	1	nt	nt	nt
O=C(CCn1cnc2onc(-c3ccc(F)cc3)c2c1=O)Nc1ccc(F)c(Cl)c1	-24%	nt	28µM*	18%	?
CN1C(=O)Cc2cc(S(=O)(=O)CCC(=O)Nc3ccc(Cl)cc3)ccc21	1%	nt	-4%	-12%	-22%
CC(C)CSC1=NSC2=NC(=O)/C(=C\c3coc4ccccc4c3=O)C(=N)N12	4.5µM*	8	?	28µM*	?
